Results filed as inconclusive are left out. Unmarked numbers belong to inactive results. Active and inactive are the calls of the source. The call rests on the fitted dose curve; in most records, active means well fitted cell-killing curve with a large enough effect; inconclusive means small, poorly fitted or top-dose-only effect; inactive means flat fitted curve, though single readings scatter.
Test: Compound cytotoxicity measured by an ATP content assay as a counter-screen for lead compounds in human iPSC derived neural progenitor cells (hNPCs)
Settings: human iPSC-derived NPC viability, ATP luminescence; series mostly up to 46.1 µM; activity, negative = cytotoxicity: at the top concentration
How it was run: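 Viability read as luminescent ATP content, 10 min at RT after reagent. Compound incubation of 6, 24 or 72 h on human iPSC-derived neural progenitors pre-cultured 16–20 h; values are percent inhibition.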
With `Nc1ccc(O)c(C(=O)O)c1` the “activity, negative = cytotoxicity” value was -2.85%. In the case of `CCC(C)SSc1ncc[nH]1` (centres undefined), the Potency is reported as 19.5 µM (active). With `CC1(C)OC2=C(C(=O)c3ccccc3C2=O)[C@H](NCc2ccccc2)[C@H]1O` the Potency was 3.98 µM (active). In the case of `O=c1cc(-c2ccccc2)oc2cc(O)cc(O)c12`, the “activity, negative = cytotoxicity” value is reported as -13.1%.

From PubChem BioAssay AID1224860 (National Center for Advancing Translational Sciences (NCATS), 2016)
